# High-throughput results (PubChem BioAssay)
# Only some compounds are listed: those with a hit (about 10% of all), similar ones and a draw of the others.
# Luc counter – Counterscreen for Luciferase (Kinase-Glo TM) Inhibition | Potency, µM (highest dose often 38.3 µM), for inactives: top-dose activity change, negative = inhibition, actives largely listed as inhibitors | Luciferin 4-monooxygenase (Photuris pensylvanica), Q27757 | Kinase-Glo luciferase, ATP luminescence, 8 min | 200,000 compounds, 0.28% hits; active = well fitted inhibition curve with a large enough effect; inconclusive = small, poorly fitted or top-dose-only effect; note: potency is the fitted concentration of half-maximal effect; nearly all actives have a fitted effect of over 60% in size
#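 Substrate mix (final 50 mM imidazole pH 7.2, 50 mM KCl, 7 mM MgCl2, 10 uM ATP, 0.01% Tween 20, 0.05% BSA) plus pin-tool compound, then Kinase-Glo detection mix; 8 min ambient, luminescence read.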
# IMPase cell inh – qHTS Assay for Identifying the Cell-Membrane Permeable IMPase Inhibitors. CHO-M1 cells, IP1 accumulation, HTRF TR-FRET ratio. inhibition (IP1 accumulation), % at 46.1 µM. 120,000 tested, under 10 active. AID 901, 2007; active = well fitted curve in the direction sought with a large enough effect in the signal ratio, not every such curve was filed as active; inconclusive = small, poorly fitted or top-dose-only effect, or a change in a side signal; inactive = no such curve, though single readings can be large or run the other way; the % refers to the signal ratio;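 note: cells stimulated with carbachol in lithium chloride buffer; plate controls were DMSO basal wells for no effect and reference inhibitor wells for full effect; higher means more IMPase inhibition seen as more IP1 and lower FRET ratio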
#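 Measured: the HTRF emission ratio (665/620 nm) plus the 620 nm donor channel, each fitted to the Hill equation to give AC50. Cells were CHO-M1 given compounds up to 46 uM and a 30 min carbachol stimulation at 37C.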
# HPGD block – qHTS Assay for Inhibitors of HPGD (15-Hydroxyprostaglandin Dehydrogenase) | 15-hydroxyprostaglandin dehydrogenase [NAD(+)] (Homo sapiens), P15428 | purified HPGD, NADH fluorescence kinetic, PGE2 substrate | Potency, µM, without a hit: top-dose activity change, negative = inhibition, hits mostly inhibitors | 150,000 compounds, 4.3% hits | AID 894, 2007; note: potency is the fitted concentration of half-maximal effect
# Target sequence (P15428 whole entry, looked up): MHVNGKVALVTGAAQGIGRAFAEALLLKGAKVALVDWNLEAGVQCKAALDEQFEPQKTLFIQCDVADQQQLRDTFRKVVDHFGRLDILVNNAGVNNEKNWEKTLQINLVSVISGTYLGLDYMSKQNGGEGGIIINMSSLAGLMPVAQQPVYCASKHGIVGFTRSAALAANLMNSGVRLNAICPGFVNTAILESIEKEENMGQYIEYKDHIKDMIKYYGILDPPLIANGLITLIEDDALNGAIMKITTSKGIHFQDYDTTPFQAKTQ
#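 20 nM HPGD preincubated 15 min at room temperature with compound in 50 mM Tris-HCl pH 8, 0.01% Tween 20. Started with 1 mM NAD+ and 30 uM prostaglandin E2; NADH fluorescence (360/450 nm) read 5 times over 30-s intervals, last minus first.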
# PNC inhibitor – High Content Assay for Compounds that inhibit the Assembly of the Perinucleolar Compartment. PC3M PTB-GFP, PNC prevalence imaging, 16 h; hits give low values. activity change (PNC), negative = inhibition, % at 10 µM. 140,000 compounds, 3.1% hits. AID 2417, 2010;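 active = readout at or below -70, meaning at least 70% loss of cells showing the perinucleolar compartment, a nuclear body marking cancer cells; inconclusive = readout between -30 and a set limit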;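 note: plate controls were DMSO wells for no effect and camptothecin positive control wells for full effect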
#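 Read-out is percentage of cells bearing a perinucleolar compartment, from automated 20x imaging of fixed, Hoechst-stained PC3M PTB-GFP cells. Cells were seeded 4 h, then exposed 16 h to compound (23 nl of library stock) in duplicate plates.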
# ALDH1A1 inh – qHTS Assay for Inhibitors of Aldehyde Dehydrogenase 1 (ALDH1A1) | Aldehyde dehydrogenase 1A1 (Homo sapiens), P00352 | Purified ALDH1A1, NADH fluorescence, propionaldehyde substrate | Potency, µM (highest dose often 75.3 µM), for inactives: at the highest dose activity, negative = inhibition, most hits filed as inhibitors | 220,000 compounds, 7.3% hits;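 note: potency is the fitted concentration of half-maximal effect; plate controls were no enzyme wells and a reference inhibitor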
# Target sequence (P00352 whole entry, looked up): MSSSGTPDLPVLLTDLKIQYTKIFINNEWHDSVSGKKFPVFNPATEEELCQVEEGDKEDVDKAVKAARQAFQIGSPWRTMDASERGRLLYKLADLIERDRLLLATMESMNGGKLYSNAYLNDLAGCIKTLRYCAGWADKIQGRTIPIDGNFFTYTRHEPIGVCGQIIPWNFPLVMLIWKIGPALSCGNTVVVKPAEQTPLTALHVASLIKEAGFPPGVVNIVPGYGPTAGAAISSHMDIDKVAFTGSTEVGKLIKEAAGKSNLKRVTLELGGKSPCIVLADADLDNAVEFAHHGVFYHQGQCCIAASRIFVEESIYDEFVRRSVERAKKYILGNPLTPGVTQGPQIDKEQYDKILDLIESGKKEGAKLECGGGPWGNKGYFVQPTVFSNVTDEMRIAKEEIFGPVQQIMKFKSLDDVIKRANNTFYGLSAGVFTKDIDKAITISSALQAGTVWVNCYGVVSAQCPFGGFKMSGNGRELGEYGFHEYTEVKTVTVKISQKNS
# Lamin A splicing – qHTS Assay for Modulators of Lamin A Splicing; HeLa LMNA splicing GFP/RFP minigene ratio, 48 h; Potency, µM (top dose mostly 46.1 µM), for the others: at the top dose ratio change, negative = inhibition, usual class: inhibitors; 200,000 compounds, 0.01% hits; AID 1487, 2009; active = well fitted inhibition curve with a large enough effect in the signal ratio, with a control signal flat, not every such curve was filed as active; inconclusive = small, poorly fitted or top-dose-only effect, or effect the other way, or a change in a side signal; the % refers to the signal ratio; note: potency is the fitted concentration of half-maximal effect
#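 S3 HeLa stable clones carrying a lamin A-EGFP splicing minigene plus DsRed2 were seeded at 600 cells/well in Opti-MEM with 2% FBS, pin-dosed and incubated 48 h at 37°C. Acumen cytometry (488 nm) gave the GFP/RFP total-intensity ratio.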
# * = called active by the depositor; ? = inconclusive; / = no result given; [ ] = dose if it differs, or a comment. Unless noted, calls come from the whole dose curve; as a rule, active = well fitted inhibition curve with a large enough effect (not every such curve was filed as active); inconclusive = small, poorly fitted or top-dose-only effect, or another doubt; inactive = no such curve, though single readings can be large or run the other way. Unless noted, % is set by controls: 0 for no effect and ±100 for the full control effect.
SMILES,Luc counter,IMPase cell inh,HPGD block,PNC inhibitor,ALDH1A1 inh,Lamin A splicing
N#Cc1c(NC(NC(=O)c2ccco2)C(=O)c2ccccc2)sc2c1CCCC2 (centres undefined),-4%,-11,-11%,44,?,14%
CCCCCCCCCCCCC/C=C/[C@@H](O)C(CO)NC(C)=O (some centres undefined),-2%,/,-6%,/,-1%,/
CCOC(=O)c1ccc2c(c1)nc(SCC(=O)c1ccco1)n2CC,-6%,4,-29%,17,?,15%
O=S(=O)(c1ccc(NC(=S)NCCC(c2ccccc2)c2ccccc2)cc1)N1CCOCC1,-1%,/,-16%,43,13µM*,?
N#C/C(=C\c1ccc(O)c([N+](=O)[O-])c1)c1nc2ccccc2s1,-4%,/,/,/,?,/
COc1ccc(CCNC2CC(=O)N(CCc3ccc(OC)c(OC)c3)C2=O)cc1 (centres undefined),-2%,-4,-10%,-18,18µM*,15%
CCn1nnnc1SCC(=O)Nc1nnc(C(C)C)s1,-3%,13,3%,?,?,5%
COc1ccc(Br)cc1CN(C)CC(=O)Nc1c(Cl)cccc1Cl,0%,6,16µM*,?,14%,?
CCCSc1nnc(NC(=O)Nc2ccc(F)cc2)s1,-3%,15,0%,-83*,-6%,-13%
CC(C)(C)Nc1oc(-c2ccccc2)nc1-c1ccccc1F,1%,/,-11%,/,-5%,/
O=C(NCc1ccco1)C1CCCN(S(=O)(=O)c2ccc(-n3cnnn3)cc2)C1 (centres undefined),-5%,-8,-14%,9,25µM*,19%
COCCN(C(=O)Cc1cccs1)C(C(=O)NCc1ccc(OC)cc1)c1ccccc1 (centres undefined),3%,3[1.84 µM],-6%,?,25µM*,-10%
O=C(NCc1ccc2c(c1)CCN2C(=O)c1ccncc1)c1cccc(Cl)c1,/,/,/,/,/,-1%[46 µM]
Cc1ccc(NC(=O)Cn2c(=O)n(CCC(=O)NCCc3ccccc3)c(=O)c3ccccc32)cc1,/,7,/,/,/,/
CCOc1ccccc1NC(=O)CSc1nnc(-c2ccco2)n1Cc1ccco1,0%,4,-25%,-23,?,?
C=CCOCC1CN2C(CCC(C)C2c2ccc(Br)cc2)C(=O)O1 (centres undefined),/,/,/,/,4%[13.5 µM],/
CCN1CCCC1Cn1c(-c2ccccc2)nc2c(N3CCOCC3)nc(C)nc21 (centres undefined),1%,/,?,/,?,/
CCSCc1nnc(SCC(=O)Nc2cccc(C(C)=O)c2)n1C,2%,/,/,/,6%,0%[46 µM]
COC(=O)c1ccc(CN2CCN(CC=C(C)C)C(CCO)C2)cc1 (centres undefined),1%,/,/,/,20µM*,20%[46 µM]
CCC1(C)N(O)C(C)(C)C(c2ccc(F)cc2)=[N+]1[O-] (centres undefined),2%,-7,-7%,-100*,8%,-8%
COc1ccc(N2CSC3=C(C#N)C(c4cccs4)CC(=O)N3C2)cc1 (centres undefined),-9%,-14,7.1µM*,?,2µM*,5%
CCn1c(CN2CCCCC2)nc2cc(NC(=O)COc3ccccc3C(C)(C)C)ccc21,/,/,/,/,/,0%[46 µM]
O=C(CC1(O)C(=O)Nc2cc(Cl)cc(Cl)c21)c1ccncc1 (centres undefined),4%,7,-12%,-20,13µM*,-15%
S=c1nc(C2CCCCC2)[nH][nH]1,3%,8,14µM*,?,?,-2%
O=C(OC(C(=O)Nc1ccc([N+](=O)[O-])cc1Br)c1ccccc1)c1ccccc1 (centres undefined),6%,/,/,/,?,-4%[46 µM]
SMILES,Luc counter,IMPase cell inh,HPGD block,PNC inhibitor,ALDH1A1 inh,Lamin A splicing
CCOC(=O)c1c(N)sc(C(=O)Nc2ccc3c(c2)OCO3)c1C,4.5µM*,7,?,?,?,6%
O=C(CN1CCN(C2CCCCC2)CC1)Nc1cccc2ccccc12,3%,/,/,/,?,2%[46 µM]
Cn1nnc2cc(C(=O)N3CCSCC3)ccc21,0%,-3,1.6µM*,20,6%,7%
CC(=O)Nc1cccc(-c2csc(NCc3ccco3)n2)c1,-4%,-1,-24%,41,13µM*,-4%
CCOc1ccc(N2CCCn3c2nc2c3c(=O)n(CCc3ccccc3)c(=O)n2C)cc1,-1%,7,?,23,11µM*,-1%
Cc1cccc(N(CC(=O)Nc2ccccc2C(F)(F)F)S(=O)(=O)c2ccccc2)c1C,/,0,/,/,/,/
CC(C)C1OC2c3cccc4cccc(c34)C2N1c1ccccc1 (centres undefined),3%,/,-7%,-14,25µM*,-11%
COc1ccc(NC(=O)Nc2cccc([N+](=O)[O-])c2)cc1Cl,6%,-3,-15%,?,?,?
COc1ccc(C2C(C(=O)N3CCN(c4ccccc4)CC3)c3ccccc3C(=O)N2C)cc1 (centres undefined),2%,0,-18%,-100*,2.2µM*,-13%
COc1ccc2c(c1)CCc1sc(NC(=O)c3ccco3)nc1-2,-6%,5,?,-17,22µM*,-2%
O=C(NC(NC(=S)N1CCOCC1)C(Cl)(Cl)Cl)c1ccc(Cl)cc1 (centres undefined),4%,-3,-12%,?,-7%,-28%
Cc1ncoc1C(=O)N1CCCC(C(=O)c2ccc(C(F)(F)F)cc2)C1 (centres undefined),0%,/,/,/,16µM*,/
CCN(CC)c1ccc2cc(-c3nc4sc5c(c4c(=O)[nH]3)CCC(C(C)(C)C)C5)c(=O)oc2c1 (centres undefined),/,/,/,/,/,3%[46 µM]
COc1cc2c(cc1OC)C1=C(C#N)CCC(=O)N1CC2,-3%,0,?,-100*,-6%,-7%
NCCC[C@@H](CC(=O)N[C@@H]1CCNC[C@H]1C(=O)N[C@H](CC(=O)N[C@@H](CCC(=O)O)CC(=O)O)Cc1c[nH]c2ccccc12)NC(=O)C[C@H](Cc1c[nH]c2ccccc12)NC(=O)[C@@H]1CNCC[C@H]1N,0%,/,-4%,/,-14%,/
CCOC(=O)c1ccc(NC(=S)Nc2cccc(C)n2)cc1,0%,/,-4%,-85*,3%,-7%
COc1ccc(C)cc1-n1nnnc1SCc1nc2ccccc2s1,-6%,2,-22%,-2,11µM*,?
CC1CCCN(S(=O)(=O)c2cc3c(cc2Cl)NC(=O)CO3)C1 (centres undefined),/,/,/,/,/,2%[46 µM]
Cc1nc(-c2ccc(C(F)(F)F)cc2)sc1C(=O)NN,/,/,/,/,1.1µM*,/
Cn1c(C(=O)NCC2CCCO2)cc2c(=O)[nH]c3ccccc3c21 (centres undefined),1%,6,?,54,?,-1%
CCC(=O)Nc1cccc(NC(=S)NC(=O)c2ccccc2Cl)c1,-1%,9,-5%,?,2%,-16%
